The panel holds about 83,000 compounds, 20% with a hit somewhere; the sample as a whole holds those more often.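 Cells were grown in 96-well plates and exposed to the test compound at a single concentration for 48 hours; results are reported as percent growth, with values below 10 considered active.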 Values without a mark were called inactive. Calls of active or inactive are those of the source.

This assay deals with NCI-H23 lung. As to the kind of experiment: NCI-60 one-dose screen, 48 h (100 = growth as untreated, 0 = no growth, -100 = all killed). The settings on record: 10 µM unless noted.
In the case of `COc1cc(C2=NN(C(C)=O)C(c3ccc(N4CCOCC4)cc3)C2)cc(OC)c1OC` (stereo not drawn), the growth was 86.8%. Consider `COc1ccc([C@H]2c3[nH]c4ccccc4c3C[C@@H]3C(=O)N(C4CCN(Cc5ccccc5)CC4)CC(=O)N23)c(OC)c1`, for which the growth was 93.7%.

For the compound `COc1ccc([C@H]2[C@H](O)C(=O)N2c2cc(OC)c(OC)c(OC)c2)cc1Cl`, the growth was 29.9%. As for `COc1ccc(/C=C/C(=O)c2nnn(-c3ccc(C(=O)O)cc3)c2C)cc1OC`, the growth is 105%.

In the case of `O=[N+]([O-])c1ccc(-c2nnc(SCc3ccc(O)c4ncccc34)n2-c2ccccc2)cc1`, the growth was 13.7%. To `O=C(NCCCNc1cc(-c2cn(-c3ccccc3)nc2-c2cccc(O)c2)ccn1)Nc1cccc(C(F)(F)F)c1` belongs 58%; to `CC(C)C(=O)Nc1ccc(-c2nc(-c3cccc(O)c3)c(-c3ccnc(Br)c3)[nH]2)cc1`, 63.4%; to `Cc1cc(F)cc(NS(=O)(=O)c2ccc(-c3cnc(C4CC4)o3)cc2)c1`, 19.8%.

On to `CCOC(=O)c1c(NCC(=O)Nc2cccc(Cl)c2)sc2c1CCCC2`, for which the growth is 66.5%.

Turning to `O=S(=O)(Nc1cc(Cl)cc(Cl)c1)c1ccc(-c2cnc(C3CC3)o2)cc1`, the growth is 42.9%. With `COc1cc2c3c(n(CCCNC4CCC4)c(=O)c2cc1OC)-c1cc2c(cc1C3=O)OCO2`, the growth is -68% (active). In the case of `CCOC(=O)Nc1cccc(-n2cnc3cc(-c4ccc(O)cc4)ccc32)c1`, the growth was 32.3%. To `CC(=O)NC(C)(C)C(=O)N[C@@H](C)C(=O)NC(C)(C)C(=O)N[C@@H](C)C(=O)NC(C)(C)C(=O)N[C@@H](C)C(=O)N[C@@H](CCC(N)=O)C(=O)NC(C)(C)C(=O)N[C@H](C(=O)NC(C)(C)C(=O)NCC(=O)N[C@@H](CC(C)C)C(=O)NC(C)(C)C(=O)N1CCC[C@H]1C(=O)N[C@H](C(=O)NC(C)(C)C(=O)NC(C)(C)C(=O)N[C@@H](CCC(N)=O)C(=O)N[C@@H](CCC(N)=O)C(=O)N[C@H](CO)CC1CCCCC1)C(C)C)C(C)C` belongs 21.6% [5 µM]; to `Cc1nn(-c2ccc(Cl)cc2)c(C)c1N=Nc1ccc2oc(=O)ccc2c1`, 82.4%.

Consider `O=C(NCCNc1cc(-c2cn(-c3ccccc3)nc2-c2cccc(O)c2)ccn1)Nc1ccc(Cl)c(C(F)(F)F)c1`, for which the growth was 41.3%. For `CN(c1ccc(Br)cc1)S(=O)(=O)c1ccc(-c2cnc(C3CC3)o2)cc1`, the growth is 20%. The same measure for `CC(C)C[C@H]1C(=O)O[C@H](C(C)C)C(=O)N(C)[C@@H](C(C)C)C(=O)O[C@H](C(C)C)C(=O)N(C)[C@@H](C(C)C)C(=O)O[C@H](C(C)C)C(=O)N1C`: 6.64% (active); for `CCCC(=O)NC(c1cccnc1)c1cc(Cl)c2cccnc2c1O` (stereo not drawn): 44.7%; for `Nc1nc(-c2cccc([N+](=O)[O-])c2)c(N=Nc2ccccc2[N+](=O)[O-])s1`: 3.8% (active). For `C/C(=N\NC(=O)CSc1nc2sc3c(c2c(=O)n1-c1ccccc1)CCC(C)C3)c1ccc(Cl)cc1` (stereo not drawn), the growth was 28.2%. As for `C#C[C@]1(O)CC[C@H]2[C@@H]3CC=C4c5sc(Nc6nc(C)cc(OC)n6)nc5CC[C@]4(C)[C@H]3CC[C@@]21C`, the growth is 71.9%. For the compound `CN1CCN(c2ccc(NC(=O)Nc3ccc4c(ccn4-c4cccc(C(N)=O)n4)c3)cc2C(F)(F)F)CC1`, the growth was 72.5%. Regarding `COc1ccc(NS(=O)(=O)c2ccc(-c3cnc(C4CC4)o3)cc2)cc1Cl`, the growth was 37.3%. With `CC1OC(O[C@@H]2C(O)C(CO)OC(O[C@H]3COC(O[C@H]4CC[C@]5(C)[C@H]6CC[C@]78OC[C@@]9(CC[C@](C)(C=O)C[C@H]97)[C@H](O)C[C@@]8(C)[C@]6(C)CC[C@H]5C4(C)C)[C@@H](OC4OC(CO)[C@@H](O)[C@@H](O)[C@@H]4O)[C@@H]3O)[C@H]2OC2OC[C@@H](O)[C@@H](O)[C@@H]2O)[C@@H](O)[C@@H](O)[C@H]1O` (stereo partly drawn), the growth was -15.2% (active). As to `COc1ccc(-c2ccc3c4c(cccc24)C(=O)N(N2C(=O)c4cccc5cccc(c45)C2=O)C3=O)cc1`, the growth was 96.1%. To `N#Cc1c(NC(=O)c2ccc(F)c(Cl)c2)sc2c1CCC(=O)C2` belongs -7.87% (active); to `Nc1ccc(-c2nnc(SCc3ccc(O)c4ncccc34)o2)cc1`, 3.69% (active); to `IP(CCCCCCCCCCSc1n(Cc2ccc3ccccc3c2)c(-c2ccccc2)c(-c2ccccc2)[n+]1Cc1ccc2ccccc2c1)(c1ccccc1)(c1ccccc1)c1ccccc1`, -66.2% (active).
